Laboratory results from PubChem BioAssay (NCATS).
Inconclusive results are not listed. Activity calls are given as the source filed them. Unless noted, the call rests on the fitted dose curve; in most records, active means well fitted inhibition curve with a large enough effect; inconclusive means small, poorly fitted or top-dose-only effect; inactive means flat fitted curve, though single readings scatter.

Tests used:
[1] = target: Glucocorticoid receptor (Homo sapiens) (UniProt P04150); experiment: GR-EFC Redistribution (AID 451; calls by dose curve; further: potency means the concentration at half of the fitted maximal effect); conditions: CHO-K1 GR-EFC translocation, beta-gal luminescence, 2 h
How it was run: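 CHO-K1 cells expressing nuclear EA and GR-ED fragments of b-gal; compounds titrated up to 46 uM final, 2 h at 37 C. GR nuclear translocation read as complemented b-gal luminescence after 1 h RT detection.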

[2] = target: Mitogen-activated protein kinase 10 (Mus musculus) (UniProt Q61831); experiment: JNK3 AlphaScreen Assay (AID 530; active means well fitted curve in either direction with a large enough effect, not every such curve was filed as active;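 further: kinase came from lysate of stimulated human HepG2 cells; signal reports phosphorylation of biotinylated GST-cJun 1-79 at Ser73 with 10 µM ATP; on the % scale 0 is the no-effect control and ±100 the full control effect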); conditions: JNK3 lysate, c-Jun phosphorylation; series mostly up to 25.6 µM
How it was run: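 HepG2 lysate (IL-1b/TNFa pre-activated) + biotin-GST-cJun 1-79 + anti-pSer73 cJun; cpd titration, 15 min RT; ATP 10 uM start; Tris pH 7.6, MgCl2, DTT, vanadate; beads in EDTA buffer; AlphaScreen.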

[3] = target: 3',5'-cyclic-AMP phosphodiesterase 4B (Homo sapiens) (UniProt Q07343); experiment: qHTS Assay for Inhibitors of PDE-IV (AID 607; active means well fitted activation curve with a large enough effect in the main read-out, with a control signal flat, not every such curve was filed as active; further: % of control where 0% means no effect); conditions: HEK293 ACTOne CNG channel cells, membrane potential fluorescence; series mostly up to 22.9 µM
How it was run: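 HEK293 ACTOne cells with CNG channel (1000/well), endogenous PDE4; membrane potential dye, compounds up to 22.9 uM final. Fluorescence Ex 535/Em 590; RO 20-1724 (100 uM final) as reference.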

[4] = qHTS Assay for Lipid Storage Modulators (AID 1519; calls by dose curve; on activity change, negative = inhibition: on the % scale 0 is the no-effect control and ±100 the full control effect); conditions: Drosophila S3 cells, BODIPY lipid droplet/cell ratio, laser cytometry, cells loaded with oleic acid
How it was run: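 Cells seeded at 5,000 per well were treated with compounds over a concentration series and loaded with oleic acid (400 uM, as added). Lipid droplet fluorescence (488 nm excitation, 500-530 nm channel) was read by laser-scanning cytometry and normalized to 20 uM Triacsin C.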

[5] = target: Ubiquitin carboxyl-terminal hydrolase 1 (Homo sapiens) (UniProt O94782); experiment: Inhibitors of USP1/UAF1: Pilot qHTS (AID 504865); conditions: purified USP1/UAF1, Ub-rhodamine cleavage fluorescence; series mostly up to 114 µM;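 further: rhodamine fluorescence freed from ubiquitin-rhodamine substrate followed over time; top concentration of the series differs between compounds; on the % scale 0 is the no-effect control and ±100 the full control effect; nearly all actives have a fitted effect of over 35% in size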
How it was run: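 Deubiquitinase activity followed as kinetic rhodamine fluorescence release from 150 nM Ub-Rho. 1 nM USP1/UAF1 with compound, after 15 min room-temperature preincubation, in HEPES pH 7.8 buffer containing TCEP, EDTA, BSA and Tween-20.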

[6] = target: Luciferin 4-monooxygenase (Photinus pyralis) (UniProt P08659); experiment: Biochemical firefly luciferase enzyme assay for NPC (AID 624030);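 further: purified P. pyralis luciferase at 10 nM with luciferin and ATP substrate; 0% = DMSO and -100% = full luciferase inhibition by PTC124 control; nearly all actives have a fitted effect of over 70% in size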; conditions: purified P. pyralis luciferase, luminescence, 5 min; series mostly up to 24.9 µM
How it was run: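 Purified P. pyralis luciferase at 10 nM in 50 mM Tris Acetate (final), luminescence read within 5 minutes of enzyme addition to compounds. Activity normalised to PTC124 versus DMSO; concentration-response curves classed by r2, magnitude and activity.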

[7] = qHTS profiling for inhibitors of Plasmodium falciparum proliferation (AID 504749); further: potency means the concentration at half of the fitted maximal effect;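 on activity, negative = inhibition: 0% = DMSO vehicle and full inhibition = artemisinin control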; on all read-outs here: nearly all actives have a fitted effect of over 60% in size; conditions: P. falciparum in erythrocytes, SYBR Green DNA, 72 h; for activity, negative = inhibition: at 12.8 µM (top of the series)
How it was run: (§1)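 SYBR Green fluorescence (ex 485 nm, em 535 nm) reports parasite DNA after 72 h compound exposure of infected red cells at 0.3% parasitemia, 2.5% hematocrit; signal normalized to 0.29 uM artemisinin and vehicle wells.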

3D7 = experiment: as above; conditions: P. falciparum in erythrocytes, SYBR Green DNA, 72 h; series mostly up to 12.8 µM
How it was run: as §1

CP237 = experiment: as above; conditions: P. falciparum in erythrocytes, SYBR Green DNA, 72 h; series mostly up to 12.8 µM
How it was run: as §1

CP297 = experiment: as above; conditions: P. falciparum in erythrocytes, SYBR Green DNA, 72 h; series mostly up to 12.8 µM
How it was run: as §1

PAD = experiment: as above; conditions: P. falciparum in erythrocytes, SYBR Green DNA, 72 h; series mostly up to 12.8 µM
How it was run: as §1

PC26 = experiment: as above; conditions: P. falciparum in erythrocytes, SYBR Green DNA, 72 h; series mostly up to 12.8 µM
How it was run: as §1

C2A = experiment: as above; conditions: P. falciparum in erythrocytes, SYBR Green DNA, 72 h; series mostly up to 12.8 µM
How it was run: as §1

CP217 = experiment: as above; conditions: P. falciparum in erythrocytes, SYBR Green DNA, 72 h; series mostly up to 12.8 µM
How it was run: as §1

CP238 = experiment: as above; conditions: P. falciparum in erythrocytes, SYBR Green DNA, 72 h; series mostly up to 12.8 µM
How it was run: as §1

CP252 = experiment: as above; conditions: P. falciparum in erythrocytes, SYBR Green DNA, 72 h; series mostly up to 12.8 µM
How it was run: as §1

CP291 = experiment: as above; conditions: P. falciparum in erythrocytes, SYBR Green DNA, 72 h; series mostly up to 12.8 µM
How it was run: as §1

ECU = experiment: as above; conditions: P. falciparum in erythrocytes, SYBR Green DNA, 72 h; series mostly up to 12.8 µM
How it was run: as §1

HB3 = experiment: as above; conditions: P. falciparum in erythrocytes, SYBR Green DNA, 72 h; series mostly up to 12.8 µM
How it was run: as §1

SC27B = experiment: as above; conditions: P. falciparum in erythrocytes, SYBR Green DNA, 72 h; series mostly up to 12.8 µM
How it was run: as §1

[8] = measured here: cell count channel max response
[9] = measured here: lipid channel max response

Chain of 3',5'-cyclic-AMP phosphodiesterase 4B (Homo sapiens) (Q07343 whole entry, looked up): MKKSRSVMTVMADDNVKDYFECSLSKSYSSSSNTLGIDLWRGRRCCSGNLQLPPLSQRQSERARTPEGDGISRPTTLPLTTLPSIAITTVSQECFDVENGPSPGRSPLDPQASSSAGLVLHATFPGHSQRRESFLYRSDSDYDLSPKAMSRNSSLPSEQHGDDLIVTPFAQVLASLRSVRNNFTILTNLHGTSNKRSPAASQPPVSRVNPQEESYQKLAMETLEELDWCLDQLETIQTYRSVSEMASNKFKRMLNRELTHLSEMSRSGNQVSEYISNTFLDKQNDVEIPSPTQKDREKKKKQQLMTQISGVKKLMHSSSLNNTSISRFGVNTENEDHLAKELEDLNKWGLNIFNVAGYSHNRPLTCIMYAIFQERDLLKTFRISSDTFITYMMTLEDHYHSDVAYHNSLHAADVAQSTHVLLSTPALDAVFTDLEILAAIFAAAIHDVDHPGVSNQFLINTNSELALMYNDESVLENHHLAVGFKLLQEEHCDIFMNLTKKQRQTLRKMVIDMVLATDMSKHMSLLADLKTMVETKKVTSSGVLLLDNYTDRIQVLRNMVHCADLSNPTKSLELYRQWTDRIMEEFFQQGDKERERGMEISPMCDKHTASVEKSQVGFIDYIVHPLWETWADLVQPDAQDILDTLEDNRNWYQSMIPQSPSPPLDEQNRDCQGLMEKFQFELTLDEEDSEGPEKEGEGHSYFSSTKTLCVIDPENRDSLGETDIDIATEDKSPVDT
Chain of Luciferin 4-monooxygenase (Photinus pyralis) (P08659 whole entry, looked up): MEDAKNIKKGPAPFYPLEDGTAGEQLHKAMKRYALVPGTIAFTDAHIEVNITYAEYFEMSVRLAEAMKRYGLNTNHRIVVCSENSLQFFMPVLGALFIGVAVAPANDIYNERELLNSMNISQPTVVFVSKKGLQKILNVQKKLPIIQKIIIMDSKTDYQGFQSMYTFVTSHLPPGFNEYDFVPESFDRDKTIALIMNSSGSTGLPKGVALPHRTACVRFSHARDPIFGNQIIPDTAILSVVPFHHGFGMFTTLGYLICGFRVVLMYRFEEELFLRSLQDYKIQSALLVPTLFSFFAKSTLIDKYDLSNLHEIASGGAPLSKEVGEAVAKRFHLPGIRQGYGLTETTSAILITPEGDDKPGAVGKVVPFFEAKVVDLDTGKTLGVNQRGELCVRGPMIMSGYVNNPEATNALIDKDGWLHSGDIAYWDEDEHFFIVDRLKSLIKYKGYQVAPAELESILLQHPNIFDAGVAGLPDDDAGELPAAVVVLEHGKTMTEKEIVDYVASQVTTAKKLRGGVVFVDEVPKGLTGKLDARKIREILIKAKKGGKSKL
Chain of Glucocorticoid receptor (Homo sapiens) (P04150 whole entry, looked up, the tested form may be a part): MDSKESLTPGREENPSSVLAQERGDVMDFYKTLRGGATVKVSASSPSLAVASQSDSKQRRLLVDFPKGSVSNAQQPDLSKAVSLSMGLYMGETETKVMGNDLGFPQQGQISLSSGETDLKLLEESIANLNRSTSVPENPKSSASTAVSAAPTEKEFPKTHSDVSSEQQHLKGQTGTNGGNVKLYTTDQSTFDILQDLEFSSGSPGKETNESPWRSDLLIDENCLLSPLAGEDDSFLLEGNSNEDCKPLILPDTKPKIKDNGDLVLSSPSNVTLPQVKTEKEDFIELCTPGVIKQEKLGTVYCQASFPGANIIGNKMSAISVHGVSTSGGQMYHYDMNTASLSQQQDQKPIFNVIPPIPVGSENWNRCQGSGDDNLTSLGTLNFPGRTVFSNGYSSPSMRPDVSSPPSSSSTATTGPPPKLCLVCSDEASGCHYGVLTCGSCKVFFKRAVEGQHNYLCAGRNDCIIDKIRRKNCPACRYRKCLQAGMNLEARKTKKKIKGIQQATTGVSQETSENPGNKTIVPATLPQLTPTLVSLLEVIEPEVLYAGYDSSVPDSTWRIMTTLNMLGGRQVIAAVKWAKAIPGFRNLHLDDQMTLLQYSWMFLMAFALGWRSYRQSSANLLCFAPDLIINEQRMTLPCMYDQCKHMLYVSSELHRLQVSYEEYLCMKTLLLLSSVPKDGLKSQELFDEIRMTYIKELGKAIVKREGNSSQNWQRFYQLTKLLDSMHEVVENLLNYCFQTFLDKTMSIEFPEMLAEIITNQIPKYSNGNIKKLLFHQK
Chain of Ubiquitin carboxyl-terminal hydrolase 1 (Homo sapiens) (O94782 whole entry, looked up): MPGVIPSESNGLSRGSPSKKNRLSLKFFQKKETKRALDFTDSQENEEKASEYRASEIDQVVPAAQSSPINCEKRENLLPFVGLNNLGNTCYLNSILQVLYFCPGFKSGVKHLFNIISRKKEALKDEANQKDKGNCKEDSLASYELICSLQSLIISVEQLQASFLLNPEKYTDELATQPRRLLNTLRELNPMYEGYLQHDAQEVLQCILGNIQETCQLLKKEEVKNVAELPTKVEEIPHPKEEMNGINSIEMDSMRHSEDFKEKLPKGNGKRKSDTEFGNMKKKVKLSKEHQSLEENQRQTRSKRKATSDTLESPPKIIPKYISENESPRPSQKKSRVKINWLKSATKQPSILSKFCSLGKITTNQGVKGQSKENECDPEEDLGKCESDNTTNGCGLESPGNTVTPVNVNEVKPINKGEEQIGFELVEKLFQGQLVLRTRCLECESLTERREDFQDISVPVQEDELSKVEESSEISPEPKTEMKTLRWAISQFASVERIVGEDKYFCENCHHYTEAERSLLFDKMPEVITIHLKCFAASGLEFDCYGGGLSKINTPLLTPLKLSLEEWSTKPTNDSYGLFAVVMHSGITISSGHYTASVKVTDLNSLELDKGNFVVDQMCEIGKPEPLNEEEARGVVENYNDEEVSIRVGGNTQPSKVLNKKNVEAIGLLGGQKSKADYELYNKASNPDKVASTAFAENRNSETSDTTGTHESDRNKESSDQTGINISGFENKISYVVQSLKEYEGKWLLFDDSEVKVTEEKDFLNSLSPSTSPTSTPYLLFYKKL

Compound: CC(=O)O[C@H]1C[C@H]2CC[C@@H]3[C@@H](CC[C@]4(C)[C@H](OC(C)=O)[C@H]([N+]5(C)CCCCC5)C[C@@H]34)[C@]2(C)C[C@H]1[N+]1(C)CCCCC1
- Potency [1]: > 20.6 µM (inactive)
- Potency [2]: inactive
- outcome [3]: inactive
- activity change, negative = inhibition ([4]; at 25.7 µM (top of the series)): -3.97% (inactive)
- max response [4, 8]: 0.133%
- max response [4, 9]: -5.07%

Compound: CCOC(=O)Oc1c(OC)cc(C(=O)O[C@H]2C[C@H]3CN4CCc5c([nH]c6cc(OC)ccc56)[C@@H]4C[C@H]3[C@@H](C(=O)OC)[C@@H]2OC)cc1OC
- Potency [1]: > 20.6 µM (inactive)
- Potency [2]: inactive
- outcome [3]: inactive
- activity change, negative = inhibition ([4]; at 25.7 µM (top of the series)): -4.31% (inactive)
- max response [4, 8]: -12.6%
- max response [4, 9]: -12.3%
- Potency [5]: inactive
- Potency [6]: inactive
- Potency ([7]; parasite line A): 4.47 µM (active)
- Potency (3D7): 3.16 µM (active)
- Potency (CP237): 3.16 µM (active)
- Potency (CP297): 7.21 µM (active)
- Potency (PAD): 3.55 µM (active)
- Potency (PC26): 5.73 µM (active)

Compound: C=CCO[C@@H](Cn1ccnc1)c1ccc(Cl)cc1Cl
- Potency [1]: > 20.6 µM (inactive)
- outcome [3]: inactive
- activity change, negative = inhibition ([4]; at 25.7 µM (top of the series)): -0.8% (inactive)
- max response [4, 8]: -10.1%
- max response [4, 9]: -7.51%

Compound: CC#C[C@@]1(O)CC[C@H]2[C@@H]3CCC4=CC(=O)CCC4=C3[C@H](c3ccc(N(C)C)cc3)C[C@]21C
- outcome [3]: inactive
- activity change, negative = inhibition ([4]; at 25.7 µM (top of the series)): 0.174% (inactive)
- max response [4, 8]: -7.59%
- max response [4, 9]: -5.96%

Compound: C[C@@H]1[C@H]2CC[C@@H]3[C@@H]4CC=C5C[C@@H](N(C)C)CC[C@]5(C)[C@@H]4CC[C@@]32CN1C
- Potency [1]: > 20.6 µM (inactive)
- Potency [2]: inactive
- outcome [3]: inactive
- activity change, negative = inhibition ([4]; at 25.7 µM (top of the series)): -1.08% (inactive)
- max response [4, 8]: -4.62%
- max response [4, 9]: -8.59%

Compound: OCCOCCN1CCN([C@@H](c2ccccc2)c2ccc(Cl)cc2)CC1
- Potency [2]: inactive
- outcome [3]: inactive
- activity change, negative = inhibition ([4]; at 25.7 µM (top of the series)): -0.885% (inactive)
- max response [4, 8]: 8.41%
- max response [4, 9]: 6.93%
- Potency [5]: inactive

Compound: CCN(CC)CCOC(=O)[C@@H](Cc1cccc2ccccc12)C[C@@H]1CCCO1
- Potency [2]: inactive
- outcome [3]: inactive
- activity change, negative = inhibition ([4]; at 25.7 µM (top of the series)): -5.4% (inactive)
- max response [4, 8]: -1.15%
- max response [4, 9]: -7.84%
- Potency [5]: inactive
- Potency [6]: inactive
- activity, negative = inhibition ([7]; parasite line A): 5.1% (inactive)
- activity, negative = inhibition ([7]; parasite line B): 10% (inactive)
- Potency (3D7): inactive
- Potency (C2A): inactive
- Potency (CP217): inactive
- Potency (CP237): inactive
- Potency (CP238): inactive
- Potency (CP252): inactive
- Potency (CP291): inactive
- Potency (CP297): inactive
- Potency (ECU): inactive
- Potency (HB3): inactive
- Potency (PAD): inactive
- Potency (SC27B): inactive

Compound: Nc1nc(=S)c2ncn([C@H]3O[C@@H](CO)[C@@H](O)[C@@H]3O)c2[nH]1
- Potency [1]: > 20.6 µM (inactive)
- Potency [2]: inactive
- outcome [3]: inactive
- activity change, negative = inhibition ([4]; at 25.7 µM (top of the series)): -1.4% (inactive)
- max response [4, 8]: 2.2%
- max response [4, 9]: -3.95%
- Potency [5]: inactive

Compound: CS(=O)(=O)Nc1cccc(-c2nc(Nc3ccc(F)cc3)c3ccccc3n2)c1
- Potency [1]: > 46 µM (inactive)
- Potency [2]: inactive
- outcome [3]: inactive
- activity change, negative = inhibition ([4]; at 57.5 µM (top of the series)): 3.03% (inactive)
- max response [4, 8]: -21%
- max response [4, 9]: -26.1%

Compound: CC(C)(C)NC[C@@H](O)COc1ccccc1C1CCCC1
- Potency [1]: > 20.6 µM (inactive)
- Potency [2]: inactive
- activity change, negative = inhibition ([4]; at 25.7 µM (top of the series)): 1.2% (inactive)
- max response [4, 8]: -14.9%
- max response [4, 9]: -12.5%
- Potency [5]: inactive
- Potency [6]: inactive
- Potency ([7]; parasite line B): 3.16 µM (active)
- Potency (CP217): 3.16 µM (active)
- Potency (CP237): 3.55 µM (active)
- Potency (CP238): 3.16 µM (active)
- Potency (CP252): 3.16 µM (active)
- Potency (CP291): 4.05 µM (active)
- Potency (CP297): 7.21 µM (active)
- Potency (ECU): 3.55 µM (active)
- Potency (HB3): 3.16 µM (active)
- Potency (PAD): 3.16 µM (active)
- Potency (PC26): 6.42 µM (active)
- Potency (SC27B): 3.55 µM (active)
